# The list is not random: actives were taken first. Their share in the collection is about 3.8%.
# M18AAP inhibitor – PfM18AAP enzyme inhibition | recombinant PfM18AAP, H-Glu-NHMec fluorogenic cleavage | inhibition, % at 7.35 µM | hit rate 1.2% among 290,000;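 active means inhibition above the campaign mean inhibition over all tested compounds plus 3 SD, cut at about 28% in these data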;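 further: 0% = plate median of test compound wells and 100% = 2 mM ZnCl2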
# DSG3 Ab inh – blocks pemphigus antibody binding to human desmoglein-3. AID 588358. binding (percent of control), % at 10 µM. DSG3-coupled beads, scFv-anti-DSG3-GFP binding, flow cytometry; hits give low values. P32926. hit rate 0.48% among 310,000;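 active means binding more than 3 SD below its plate's average and above zero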;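 further: hits lower antibody fragment binding to DSG3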
# PAFAH2 inh – PAFAH2 (human) inhibition; recombinant PAFAH2, FP-rhodamine activity probe, fluorescence polarization; inhibition, % at 3.39 µM; hit rate 0.99% among 340,000; AID 492956;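 active means inhibition above the mean over all tested compounds plus 3 SD, cut at about 30% in these data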;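 further: inhibitors block probe labeling of enzyme so polarization drops; 0% = enzyme with DMSO and 100% = wells lacking PAFAH2 protein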
# pPAFAH inh – inhibitors of human plasma PAF acetylhydrolase (pPAFAH); Q13093; AID 463082; inhibition, % at 3.39 µM; hit rate 1.5% among 330,000; recombinant pPAFAH, FP-rhodamine probe fluorescence polarization;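 active means inhibition above the mean inhibition across the screen plus 3 SD, cut at about 25% in these data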;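 further: inhibitors block binding of the rhodamine activity-based probe so polarization drops; 0% = enzyme with DMSO and 100% = wells lacking pPAFAH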
# PAFAH1B2 inh – blocks human PAF acetylhydrolase 1b catalytic subunit 2; recombinant PAFAH1B2, FP-rhodamine activity probe, fluorescence polarization; inhibition, % at 3.39 µM; hit rate 1.2% among 340,000;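 active means inhibition above the mean of all tested compounds plus 3 SD, cut at about 24% in these data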;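 further: 0% = enzyme with DMSO and 100% = wells lacking PAFAH1B2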
# PAFAH1B3 inh – blocks human PAF acetylhydrolase 1B catalytic subunit 3; recombinant PAFAH1B3, FP-rhodamine probe, fluorescence polarization; inhibition, % at 3.39 µM; hit rate 0.28% among 340,000;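 active means inhibition above the screen-wide average of all tested compounds plus 3 SD, cut at about 25% in these data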;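 further: 0% = enzyme with DMSO only and 100% = wells lacking PAFAH1B3 protein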
# Target sequence (Q15102 whole entry, looked up): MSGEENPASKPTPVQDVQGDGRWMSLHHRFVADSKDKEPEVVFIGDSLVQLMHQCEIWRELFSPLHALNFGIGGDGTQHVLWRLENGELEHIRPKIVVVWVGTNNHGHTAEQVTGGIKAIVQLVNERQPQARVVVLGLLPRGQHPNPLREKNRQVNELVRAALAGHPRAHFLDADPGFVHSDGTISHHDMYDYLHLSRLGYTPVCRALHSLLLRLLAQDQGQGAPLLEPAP
# Numbers without * were called inactive; ? = inconclusive; . = not tested or not shown.
SMILES,M18AAP inhibitor,DSG3 Ab inh,PAFAH2 inh,pPAFAH inh,PAFAH1B2 inh,PAFAH1B3 inh
COc1ccc(-c2nnc(C)c3nocc23)cc1,3,101,0,25*,-2,0
O=C(c1ccc(O)c(Cl)c1)N1CCN(S(=O)(=O)c2ccccc2)CC1,-7,98,-2,5,10,8
CC(=O)Nc1cc(Cl)c(N=Cc2ccc(O)cc2O)cc1Cl,15,94,-11,41*,1,5
COC(=O)c1ccc(C2NC(=O)c3c(sc(C)c3C)N2)cc1 (centres undefined),3,105,2,-5,4,1
COc1ccccc1NC1=C(NC(C)=O)C(=O)c2ccccc2C1=O,-5,107,2,.,-3,1
Clc1ccc(-c2csc3ncnc(NCCN4CCOCC4)c23)cc1,-4,69,4,-2,1,2
Cc1ccc(C)c(N2N=C(C(=O)Nc3cccnc3)CCC2=O)c1,.,?,-2,5,1,1
NC(=O)c1ccc(Oc2ccc(Cl)cc2)c([N+](=O)[O-])c1,1,107,3,10,13,-1
COc1ccc(CC(=O)Nc2cccc(C(=O)NN3C(=O)c4ccccc4C3=O)c2C)cc1,-1,14*,8,2,5,1
COc1ccc(CCC(=O)N2CCCC(Nc3ccccc3)C2)cc1OC (centres undefined),7,110,1,-5,1,3
O=Cc1ccccc1-n1cncn1,0,101,-3,2,2,1
Cc1ccc2occ(C3NC(C(=O)O)CS3)c(=O)c2c1 (centres undefined),31*,103,-6,8,0,-2
COc1cc(/C=C/C(=O)OCC(=O)N(CC(C)C)c2c(N)n(Cc3ccccc3)c(=O)[nH]c2=O)ccc1O,.,107,8,.,4,4
O=C(Nc1ccccc1C(=O)O)c1ccc(CN2C(=O)c3ccccc3C2=O)cc1,-8,100,6,-3,-1,5
CCOC(=O)c1ccc(Nc2ccc(-c3ccc(OC)c(OC)c3)nn2)cc1,5,86*,0,0,-2,2
COc1ccc(-c2csc(NC(C)=O)n2)cc1OC,3,?,1,5,7,8
Cc1cccc2c(N=Nc3ccc(S(=O)(=O)Nc4cccc(Cl)c4)cc3[N+](=O)[O-])c(O)[nH]c12,9,78,8,28*,26*,21
O=C(OCC(=O)c1ccc(Cl)s1)c1cnccn1,-5,98,8,26*,3,2
O=C(Nc1ccccc1C(=O)NCc1ccco1)c1ccccc1,-9,104,4,0,7,10
NC(=O)COC(=O)CC12CC3CC(CC(Br)(C3)C1)C2,-2,100,2,6,27*,9
O=C(O)CC(CNS(=O)(=O)c1cccc2nsnc12)c1ccccc1 (centres undefined),-10,40*,.,3,.,.
Cc1c(NC(=O)CSc2nnc(-c3ccccc3F)o2)c(=O)n(-c2ccccc2)n1C,.,97,.,.,.,.
COc1ccc(C(=O)C(=NN)c2ccccc2)cc1,.,106,.,.,.,.
O=C(c1ccc(-c2ccccc2)cc1)N1CCN(c2nc3ccccc3o2)CC1,6,69*,1,.,-6,2
O=C(CS(=O)(=O)c1cn(Cc2ccc(Cl)cc2)c2ccccc12)N1CCCCC1,6,94,-2,0,28*,-8
CCOc1ccc(C(=O)OCC(=O)Nc2cc(S(=O)(=O)N3CCOCC3)ccc2N2CCOCC2)cc1,.,-19*,0,.,0,-1
COc1ccc(NC(=O)COC(=O)CC2CCCC2)cc1Cl,.,74,43*,27*,-4,9
CCOc1ccc(N(CC)C(=O)COc2cc(=O)n(CC)c3ccccc23)cc1,-4,106,-2,12,2,5
CCN(CC)C(=O)CSc1nc2ccccc2c(=O)n1-c1cccc(OC)c1,6,.,3,-3,-3,1
N/C(=N\OC(=O)CCCOc1ccccc1)c1ccccc1,-3,105,-3,2,29*,-1
